Assay results as given in PMC5700166.

Legend:
[1] = target: T1, GST-Nv-NF-kB (Ser allele) (Nematostella vectensis, UniProt A7UNT2 2-411); experiment: protein-binding microarray (PBM); PBM: ~300 nM protein, 6 mM HEPES pH 7.8, 80 mM KCl, 0.5 mM EDTA, 0.5 mM EGTA, 6% glycerol, 35 ng/ul poly-dIdC, 1% milk, 1 h, room temperature; Ap Aiptasia and Nv Nematostella (sea anemones) / Co Capsaspora / Aq Amphimedon (sponge) / Dm Drosophila / Hu human; RHD is the Rel homology domain; high values mean tight binding; conditions: dsDNA, one strand shown
T1 sequence: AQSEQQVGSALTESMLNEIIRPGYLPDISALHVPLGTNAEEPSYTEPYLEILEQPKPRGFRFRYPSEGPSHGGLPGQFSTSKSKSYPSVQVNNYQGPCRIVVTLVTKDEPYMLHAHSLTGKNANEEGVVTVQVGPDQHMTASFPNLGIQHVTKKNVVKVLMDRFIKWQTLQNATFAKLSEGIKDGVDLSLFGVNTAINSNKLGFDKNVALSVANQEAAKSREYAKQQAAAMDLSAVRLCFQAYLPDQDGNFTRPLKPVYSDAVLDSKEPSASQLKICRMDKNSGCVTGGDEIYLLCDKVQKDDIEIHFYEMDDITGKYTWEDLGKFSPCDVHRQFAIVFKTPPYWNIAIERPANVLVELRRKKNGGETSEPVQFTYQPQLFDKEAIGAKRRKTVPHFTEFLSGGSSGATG

GST-Hu-p50 = GST-Hu-p50 (Homo sapiens, UniProt P19838 7-356); experiment: as above; conditions: dsDNA, one strand shown
GST-Hu-p50, sequence (P19838 7-356): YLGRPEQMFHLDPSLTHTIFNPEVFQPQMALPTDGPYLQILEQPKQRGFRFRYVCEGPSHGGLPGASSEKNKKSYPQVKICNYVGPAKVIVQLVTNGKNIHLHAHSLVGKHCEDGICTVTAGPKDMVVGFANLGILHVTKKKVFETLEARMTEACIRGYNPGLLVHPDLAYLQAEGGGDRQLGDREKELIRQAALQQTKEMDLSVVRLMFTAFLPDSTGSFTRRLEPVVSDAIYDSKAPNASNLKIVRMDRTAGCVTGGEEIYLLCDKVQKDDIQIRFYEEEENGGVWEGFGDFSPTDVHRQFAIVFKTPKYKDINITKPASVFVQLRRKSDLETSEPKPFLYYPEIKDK

Sequence | binding signal [1] | binding signal (GST-Hu-p50)
CCGATTAACATCAGAATATTCCCTGATGTTAATCGGGTCTTGATTCGCTTGACGCTGCTG | 5.76 z-score | 3.75 z-score
CCGATTAACATCAGGGGCGGGAATGATGTTAATCGGGTCTTGATTCGCTTGACGCTGCTG | 3.18 z-score | 2.9 z-score
CCGATTAACATCAAAAATTTTCCTGATGTTAATCGGGTCTTGATTCGCTTGACGCTGCTG | 1.32 z-score | 2.23 z-score
CCGATTAACATCAGGGATCTACCTGATGTTAATCGGGTCTTGATTCGCTTGACGCTGCTG | 1.74 z-score | 2.74 z-score
CCGATTAACATCAGGGGGTGTAATGATGTTAATCGGGTCTTGATTCGCTTGACGCTGCTG | 4.19 z-score | 3.98 z-score
CCGATTAACATCAGGGAATGTACTGATGTTAATCGGGTCTTGATTCGCTTGACGCTGCTG | 3.55 z-score | 2.72 z-score
CCGATTAACATCAAGGGGGGTGGTGATGTTAATCGGGTCTTGATTCGCTTGACGCTGCTG | 4.43 z-score | 4.27 z-score
CCGATTAACATCAGGGAACAACCTGATGTTAATCGGGTCTTGATTCGCTTGACGCTGCTG | 1.65 z-score | 2.25 z-score
CCGATTAACATCAGGGGGCAAGATGATGTTAATCGGGTCTTGATTCGCTTGACGCTGCTG | 1.92 z-score | 2.2 z-score
CCGATTAACATCAGTAACTCCCTTGATGTTAATCGGGTCTTGATTCGCTTGACGCTGCTG | 2.17 z-score | 2.5 z-score
CCGATTAACATCAAGGGGGTGACTGATGTTAATCGGGTCTTGATTCGCTTGACGCTGCTG | 3.83 z-score | 3.9 z-score
CCGATTAACATCAGAACTTCCCATGATGTTAATCGGGTCTTGATTCGCTTGACGCTGCTG | 2.2 z-score | 1.47 z-score
CCGATTAACATCAGACCTTCCCCTGATGTTAATCGGGTCTTGATTCGCTTGACGCTGCTG | 4.59 z-score | 4.03 z-score
CCGATTAACATCAGAGAAACCCCTGATGTTAATCGGGTCTTGATTCGCTTGACGCTGCTG | 4.24 z-score | 5.09 z-score
CCGATTAACATCAAATTTTCCCATGATGTTAATCGGGTCTTGATTCGCTTGACGCTGCTG | 6.42 z-score | 4.19 z-score
CCGATTAACATCAGGACGTTCCCTGATGTTAATCGGGTCTTGATTCGCTTGACGCTGCTG | 1.14 z-score | 1.71 z-score
CCGATTAACATCAGGAAAACCCATGATGTTAATCGGGTCTTGATTCGCTTGACGCTGCTG | 1.48 z-score | 2.32 z-score
CCGATTAACATCACACATTTCCCTGATGTTAATCGGGTCTTGATTCGCTTGACGCTGCTG | 4.87 z-score | 3.2 z-score
CCGATTAACATCAGGGTAAAACCTGATGTTAATCGGGTCTTGATTCGCTTGACGCTGCTG | 3.53 z-score | 2.56 z-score

Sequence | binding signal [1] | binding signal (GST-Hu-p50)
CCGATTAACATCACCCAGTTCCCTGATGTTAATCGGGTCTTGATTCGCTTGACGCTGCTG | 1.2 z-score | 1.24 z-score
CCGATTAACATCAAAATTCCCGGTGATGTTAATCGGGTCTTGATTCGCTTGACGCTGCTG | 6.06 z-score | 4.89 z-score
CCGATTAACATCAGGGGGACAAATGATGTTAATCGGGTCTTGATTCGCTTGACGCTGCTG | 5.1 z-score | 3.81 z-score
CCGATTAACATCAGGGGGTACACTGATGTTAATCGGGTCTTGATTCGCTTGACGCTGCTG | 3.94 z-score | 3.13 z-score
CCGATTAACATCACGGGAATTTCTGATGTTAATCGGGTCTTGATTCGCTTGACGCTGCTG | 6.48 z-score | 4.6 z-score
CCGATTAACATCAGGGGTTTCACTGATGTTAATCGGGTCTTGATTCGCTTGACGCTGCTG | 2.32 z-score | 4.22 z-score
CCGATTAACATCAAATTGCCCCCTGATGTTAATCGGGTCTTGATTCGCTTGACGCTGCTG | 4.54 z-score | 4.59 z-score
CCGATTAACATCAAAAAACACCCTGATGTTAATCGGGTCTTGATTCGCTTGACGCTGCTG | 4.25 z-score | 5.16 z-score
CCGATTAACATCAGGACACTCCCTGATGTTAATCGGGTCTTGATTCGCTTGACGCTGCTG | 1.43 z-score | 1.94 z-score
CCGATTAACATCAGGAATAACCCTGATGTTAATCGGGTCTTGATTCGCTTGACGCTGCTG | 1.44 z-score | 3.24 z-score
CCGATTAACATCAATCGTCCCCCTGATGTTAATCGGGTCTTGATTCGCTTGACGCTGCTG | 4.3 z-score | 3.44 z-score
CCGATTAACATCAAAAAAAGTACTGATGTTAATCGGGTCTTGATTCGCTTGACGCTGCTG | 1.16 z-score | 1.52 z-score
CCGATTAACATCAGGCCGTCCCCTGATGTTAATCGGGTCTTGATTCGCTTGACGCTGCTG | 3.43 z-score | 3.86 z-score
CCGATTAACATCAAGGCATTCCCTGATGTTAATCGGGTCTTGATTCGCTTGACGCTGCTG | 2.11 z-score | 1.31 z-score
CCGATTAACATCAGGGCGTCCCCTGATGTTAATCGGGTCTTGATTCGCTTGACGCTGCTG | 4.47 z-score | 4.86 z-score
CCGATTAACATCAACGTATTCCCTGATGTTAATCGGGTCTTGATTCGCTTGACGCTGCTG | 3.53 z-score | 1.19 z-score
CCGATTAACATCAGAGTCCCCCCTGATGTTAATCGGGTCTTGATTCGCTTGACGCTGCTG | 5.12 z-score | 5.06 z-score
CCGATTAACATCAGGGCATACCCTGATGTTAATCGGGTCTTGATTCGCTTGACGCTGCTG | 1.31 z-score | 1.86 z-score
